Experimental data: PubChem BioAssay (NCI)
The panel holds about 79,000 compounds, 15% with a hit somewhere; the sample as a whole holds those more often. Unmarked numbers belong to inactive results. Active and inactive are the calls of the source. No stated cut-off is given here; in the data, active means growth inhibition above about 70%; inactive means the rest.

Legend:
[1] = NCI Yeast Anticancer Drug Screen. Data for the rad50 strain (AID 155);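 further: 0% = growth of vehicle-only cultures of the same strain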; details: S. cerevisiae rad50 strain growth inhibition; at 50.0 µM; active compounds read high
In short: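 Inhibition values express reduced yeast growth in compound-treated cultures relative to vehicle-treated controls.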

[2] = NCI Yeast Anticancer Drug Screen. Data for the mec2-1 strain (AID 157); details: S. cerevisiae mec2-1 strain, at 50.0 µM, active compounds read high
In short: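 Yeast mec2-1 mutant treated with compound. Readout: growth inhibition vs vehicle controls.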

[3] = NCI Yeast Anticancer Drug Screen. Data for the sgs1 mgt1 strain (AID 161);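 further: 0% = growth of cultures given vehicle only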; details: S. cerevisiae sgs1 mgt1 strain, at 50.0 µM, active compounds read high
In short: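 Genetically altered yeast, compound exposure, growth inhibition relative to vehicle.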

[4] = NCI Yeast Anticancer Drug Screen. Data for the cln2 rad14 strain (AID 165);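 further: 0% = growth equal to vehicle treated cultures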; details: S. cerevisiae cln2 rad14 strain, at 50.0 µM, active compounds read high
In short: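 cln2 rad14 yeast strain; compound exposure; growth inhibition read vs vehicle controls.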

[5] = NCI Yeast Anticancer Drug Screen. Data for the bub3 strain (AID 167); details: S. cerevisiae bub3 mutant strain, at 50.0 µM, active compounds read high
In short: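 Steps: expose the mutant yeast strain to compound; grow alongside vehicle-treated cultures; measure growth; express inhibition against the vehicle cultures.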

[6] = NCI Yeast Anticancer Drug Screen. Data for the mlh1 rad18 strain (AID 175); details: S. cerevisiae mlh1 rad18 strain growth inhibition; at 50.0 µM; active compounds read high
In short: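 Yeast w/ defined DNA-repair lesions; compound exposure; growth vs vehicle controls → % inhibition.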

CN(C)c1ccc(SSc2ccc(N(C)C)cc2)cc1
growth inhibition [1]: -6.9% | growth inhibition [2]: -20.6% | growth inhibition [3]: 3.2% | growth inhibition [4]: -3.9% | growth inhibition [5]: 6.55% | growth inhibition [6]: 1.25%

CCCCCNC(=S)NNC(N)=O
growth inhibition [1]: 4.2% | growth inhibition [2]: -0.15% | growth inhibition [3]: -12.8% | growth inhibition [4]: -0.7% | growth inhibition [5]: 5.25% | growth inhibition [6]: -0.75%

CCCCOCCC1CCNCC1
growth inhibition [1]: -46% | growth inhibition [2]: -44.1% | growth inhibition [3]: -51.5% | growth inhibition [4]: 10.8% | growth inhibition [5]: -48% | growth inhibition [6]: -24%

COc1ccc(Cl)cc1NC(=O)Oc1ccccc1C(N)=O
growth inhibition [1]: -1.05% | growth inhibition [2]: 43.5% | growth inhibition [3]: 24.6% | growth inhibition [4]: -12.8% | growth inhibition [5]: 40.6% | growth inhibition [6]: 3.1%

O=C(NCCCl)Nc1ccc2c(c1)CCC2
growth inhibition [1]: 1.55% | growth inhibition [2]: 3.3% | growth inhibition [3]: 1.55% | growth inhibition [4]: -10.8% | growth inhibition [5]: 10.8% | growth inhibition [6]: 6.7%

O=C(CCc1cc(O)ccc1O)OCCc1ccccc1
growth inhibition [1]: 30.9% | growth inhibition [2]: 71.2% (active) | growth inhibition [3]: 91.6% (active) | growth inhibition [4]: 85.3% (active) | growth inhibition [5]: 88.4% (active) | growth inhibition [6]: 91.5% (active)

CCC/C(=N/NC(=O)C1CCCO1)c1ccccc1 (configuration not stated)
growth inhibition [1]: -1.8% | growth inhibition [2]: 18.4% | growth inhibition [3]: 16.6% | growth inhibition [4]: -4.2% | growth inhibition [5]: 7.5% | growth inhibition [6]: 26%

C1CC[N+]2(CC1)CCCCC2
growth inhibition [1]: 0.1% | growth inhibition [2]: 9.4% | growth inhibition [3]: -0.55% | growth inhibition [4]: 14.2% | growth inhibition [5]: 23.1% | growth inhibition [6]: -0.45%

CCOC(=O)C(C(=O)OCC)C(C(=O)OCC)(C(=O)OCC)C(C(=O)OCC)C(=O)OCC
growth inhibition [1]: -15.2% | growth inhibition [2]: -9.15% | growth inhibition [3]: 1.85% | growth inhibition [4]: -3.55% | growth inhibition [5]: -3.65% | growth inhibition [6]: -19.9%

C1CC2(CC3(C1)SCCS3)SCCS2
growth inhibition [1]: -0.3% | growth inhibition [2]: 7.2% | growth inhibition [3]: -0.85% | growth inhibition [4]: -12.3% | growth inhibition [5]: 1.55% | growth inhibition [6]: 0.05%

O=C(Nc1cc(Br)c2cccc3c2c1CC3)c1ccccc1
growth inhibition [1]: 6.35% | growth inhibition [2]: 10.9% | growth inhibition [3]: 1.45% | growth inhibition [4]: -5.25% | growth inhibition [5]: 14.3% | growth inhibition [6]: -0.95%

COc1cccc2c1C1(O)C2CCCC12OCCCO2 (configuration not stated)
growth inhibition [1]: -26.3% | growth inhibition [2]: -10.3% | growth inhibition [3]: -50% | growth inhibition [4]: 6.5% | growth inhibition [5]: -29.4% | growth inhibition [6]: -31.2%

CCOC(=O)CC(=O)c1sc(SC)c(C#N)c1N
growth inhibition [1]: -8% | growth inhibition [2]: -9.6% | growth inhibition [3]: -10.2% | growth inhibition [4]: -2% | growth inhibition [5]: 1.6% | growth inhibition [6]: 1.6%

CC(=O)Oc1cc(C(F)(F)F)ccc1C(=O)OC1(C)OC(=O)c2ccc(C(F)(F)F)cc2O1 (configuration not stated)
growth inhibition [1]: -34.1% | growth inhibition [2]: -12.9% | growth inhibition [3]: -21.4% | growth inhibition [4]: -2.85% | growth inhibition [5]: -13.9% | growth inhibition [6]: -16.9%

c1ccc(-c2nn(-c3ccccc3)[n+](-c3ccccc3)n2)cc1
growth inhibition [1]: 5.4% | growth inhibition [2]: 1.15% | growth inhibition [3]: 21.9% | growth inhibition [4]: 24.1% | growth inhibition [5]: 30.7% | growth inhibition [6]: 4.35%

COC(=O)Oc1ccc(Cl)cc1Cl
growth inhibition [1]: -18.1% | growth inhibition [2]: -6.05% | growth inhibition [3]: 15.9% | growth inhibition [4]: -77.4% | growth inhibition [5]: -8.25% | growth inhibition [6]: 5.7%

COc1ccc(C(=O)c2ccccc2C)cc1OC
growth inhibition [1]: 1.65% | growth inhibition [2]: 0.1% | growth inhibition [3]: -1.15% | growth inhibition [4]: 28.1% | growth inhibition [5]: 36.5% | growth inhibition [6]: 0.15%

CCCCN(CCO)CC(O)Cn1cnc2c(N)ncnc21 (configuration not stated)
growth inhibition [1]: 17.4% | growth inhibition [2]: 13.9% | growth inhibition [3]: 8.85% | growth inhibition [4]: 0.7% | growth inhibition [5]: -5.65% | growth inhibition [6]: 21.3%

Cc1cnc2c(C)ccc([N+](=O)[O-])c2c1NCCCN(C)C
growth inhibition [1]: 34.2% | growth inhibition [2]: 13.8% | growth inhibition [3]: 12.7% | growth inhibition [4]: 2.45% | growth inhibition [5]: 16.9% | growth inhibition [6]: 52%

Ic1ccc(-n2cccc2)cc1
growth inhibition [1]: 8.4% | growth inhibition [2]: 5.55% | growth inhibition [3]: -1.7% | growth inhibition [4]: -3.25% | growth inhibition [5]: 13.8% | growth inhibition [6]: -18.6%

O=C1c2ccccc2C(=O)N1c1ccccc1Cl
growth inhibition [1]: 4.45% | growth inhibition [2]: -11% | growth inhibition [3]: 27.8% | growth inhibition [4]: -111% | growth inhibition [5]: 39% | growth inhibition [6]: 19.7%

CCOC(=O)c1ncn2c1[nH]c(=S)c1ccccc12
growth inhibition [1]: -14.8% | growth inhibition [2]: -19.1% | growth inhibition [3]: -11.2% | growth inhibition [4]: -0.95% | growth inhibition [5]: -17.9% | growth inhibition [6]: -2.05%

CCCCCCCCCCCCCCCCS
growth inhibition [1]: -2.15% | growth inhibition [2]: -16.4% | growth inhibition [3]: 17.6% | growth inhibition [4]: -6.6% | growth inhibition [5]: 6.6% | growth inhibition [6]: -4.8%

O=C(O)[C@H](c1ccccc1)[C@@H](C(=O)O)c1ccccc1
growth inhibition [1]: -8.25% | growth inhibition [2]: -5.75% | growth inhibition [3]: -8.35% | growth inhibition [4]: -3.35% | growth inhibition [5]: -53.8% | growth inhibition [6]: -1.4%

Cc1ccc(CCCC(=O)O)c2ccc3ccccc3c12
growth inhibition [1]: 4.15% | growth inhibition [2]: 2.4% | growth inhibition [3]: 8.6% | growth inhibition [4]: -9.4% | growth inhibition [5]: 4.3% | growth inhibition [6]: 3.55%

Cc1cc(Sc2ccccc2)nc2ccccc12
growth inhibition [1]: 8.5% | growth inhibition [2]: -12.2% | growth inhibition [3]: 41.6% | growth inhibition [4]: 4.1% | growth inhibition [5]: 48.5% | growth inhibition [6]: 12.3%

CN1C(=O)/C(=N/N(c2ccccc2)c2ccccc2)c2ccccc21
growth inhibition [1]: -5.4% | growth inhibition [2]: 26.6% | growth inhibition [3]: -3.85% | growth inhibition [4]: -3.55% | growth inhibition [5]: 21.2% | growth inhibition [6]: 5.5%

CC(NS(=O)(=O)c1ccccc1)C(N)=O (configuration not stated)
growth inhibition [1]: 2.75% | growth inhibition [2]: 2.1% | growth inhibition [3]: 3.55% | growth inhibition [4]: -11.2% | growth inhibition [5]: 6.95% | growth inhibition [6]: -2.4%

O=C1OC(/C=C/c2ccccc2)=NC/1=C\c1ccc(Cl)cc1
growth inhibition [1]: 23.4% | growth inhibition [2]: 14.1% | growth inhibition [3]: 23.6% | growth inhibition [4]: 13.7% | growth inhibition [5]: 7.15% | growth inhibition [6]: 10.2%

CCCC(CN1CCCCC1)C(OC(=O)c1ccc(N)cc1)C(F)(F)F (configuration not stated)
growth inhibition [1]: -14.2% | growth inhibition [2]: -13.7% | growth inhibition [3]: 24.1% | growth inhibition [4]: -30.8% | growth inhibition [5]: 67.5% | growth inhibition [6]: 22.4%

CC1=C(C)CC2C(=O)C=CC(=O)C2C1 (configuration not stated)
growth inhibition [1]: 8.9% | growth inhibition [2]: 1.4% | growth inhibition [3]: -10.7% | growth inhibition [4]: 4.65% | growth inhibition [5]: 2.25% | growth inhibition [6]: -6.9%

O=C(c1ccccc1)C(c1ccccc1)S(=O)(=O)N1CCOCC1 (configuration not stated)
growth inhibition [1]: 1.3% | growth inhibition [2]: 13.3% | growth inhibition [3]: 2.85% | growth inhibition [4]: -13.1% | growth inhibition [5]: -11.6% | growth inhibition [6]: -7.65%

C[C@@H]1O[C@]2(O)[C@@H]3CCCN3S(=O)(=O)CCN2C1=O
growth inhibition [1]: 2.1% | growth inhibition [2]: -21.6% | growth inhibition [3]: -16.9% | growth inhibition [4]: 17.7% | growth inhibition [5]: -11.3% | growth inhibition [6]: -17.1%

O=C1c2ccccc2OCC1/C=N/O (configuration not stated)
growth inhibition [1]: 1.9% | growth inhibition [2]: -24.1% | growth inhibition [3]: -26.4% | growth inhibition [4]: 32.2% | growth inhibition [5]: -34.1% | growth inhibition [6]: -10.8%

CC(C)(C)c1cc(C(=S)N2CCN(C(=S)c3cc(C(C)(C)C)c(O)c(C(C)(C)C)c3)CC2)cc(C(C)(C)C)c1O
growth inhibition [1]: 4.05% | growth inhibition [2]: -10.7% | growth inhibition [3]: -10.9% | growth inhibition [4]: -48.5% | growth inhibition [5]: 2.45% | growth inhibition [6]: -16.9%

Clc1ccc(CCn2ccc3ccccc32)c(Cl)c1
growth inhibition [1]: -12.6% | growth inhibition [2]: -10% | growth inhibition [3]: 0.05% | growth inhibition [4]: 7.2% | growth inhibition [5]: 16.9% | growth inhibition [6]: 4.35%

c1ccc(N=C2NNC(=Nc3ccccc3)NN2)cc1
growth inhibition [1]: -17.9% | growth inhibition [2]: 2.2% | growth inhibition [3]: 5.4% | growth inhibition [4]: 1.85% | growth inhibition [5]: 3.35% | growth inhibition [6]: 7.65%

CSC(C1c2ccccc2N(C)C2=NC(=O)N(C)C(=O)C21Cl)S(=O)(=O)c1ccc(C)cc1 (configuration not stated)
growth inhibition [1]: 50.2% | growth inhibition [2]: 12.2% | growth inhibition [3]: 27.4% | growth inhibition [4]: 35.7% | growth inhibition [5]: 45.4% | growth inhibition [6]: 51.3%

CCN(CC(=O)O)C(=O)c1cccnc1
growth inhibition [1]: -17.9% | growth inhibition [2]: 4.05% | growth inhibition [3]: -33.4% | growth inhibition [4]: -28.7% | growth inhibition [5]: -6.6% | growth inhibition [6]: -6.4%

CCCC(=O)OC1CCCC1
growth inhibition [1]: 27.9% | growth inhibition [2]: 27.8% | growth inhibition [3]: 20.4% | growth inhibition [4]: 24.1% | growth inhibition [5]: 21.8% | growth inhibition [6]: 28.7%

O=C(NN1C(=O)C(Cl)C1c1ccccc1Cl)c1ccccc1O (configuration not stated)
growth inhibition [1]: -48.1% | growth inhibition [2]: -35.9% | growth inhibition [3]: -49.1% | growth inhibition [4]: -5.55% | growth inhibition [5]: -21% | growth inhibition [6]: -36%

CN1CC2=C(NC(=S)NC2c2ccccc2)/C(=C/c2ccccc2)C1 (configuration not stated)
growth inhibition [1]: -14.5% | growth inhibition [2]: -8.75% | growth inhibition [3]: 5.65% | growth inhibition [4]: 6.8% | growth inhibition [5]: 22.4% | growth inhibition [6]: -13.2%
